In PubChem BioAssay:
Values without a mark were called inactive. How the calls were made is not given here.

target: Pantothenate synthetase (Mycobacterium tuberculosis (strain ATCC 25618 / H37Rv)) (UniProt P9WIL5); assay: Recombinant Mtb pantothenate synthetase (PanC) inhibitors, coupled enzyme, confirmatory (AID 375); conditions: coupled enzyme assay; at 10 µM, active compounds read high;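 further: 0% = full reaction with vehicle and 100% = no enzyme background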
Sequence (P9WIL5 whole entry, looked up): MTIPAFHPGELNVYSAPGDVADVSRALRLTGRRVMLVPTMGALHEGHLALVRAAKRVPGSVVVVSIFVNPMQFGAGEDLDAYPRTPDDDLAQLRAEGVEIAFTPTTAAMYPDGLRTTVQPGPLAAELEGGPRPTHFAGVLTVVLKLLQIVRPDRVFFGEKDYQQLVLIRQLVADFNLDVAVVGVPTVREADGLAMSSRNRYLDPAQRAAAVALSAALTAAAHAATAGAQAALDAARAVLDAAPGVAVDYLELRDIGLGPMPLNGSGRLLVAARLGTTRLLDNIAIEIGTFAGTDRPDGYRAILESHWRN

In order of falling inhibition:
1. CCC(=O)Nc1c(C#N)c2nc3ccccc3nc2n1-c1ccccc1C  16%
2. CCCCC(=O)O[C@]1(C(=O)CO)CC[C@H]2[C@@H]3CCC4=CC(=O)CC[C@]4(C)[C@H]3[C@@H](O)C[C@@]21C  10%
3. CCc1ccc2nc(NC(=O)CSCc3c(C)noc3C)sc2c1  6%
4. Clc1ccc(Cl)c(-c2ccc(/C=N/c3ncn[nH]3)o2)c1  4%
5. C=CCOC(=O)C1=C(C)NC(=O)NC1c1cn(-c2ccccc2)nc1-c1cccs1 (stereo not drawn)  4%
6. CCn1c(SCC(=O)Nc2ccc(C(=O)OC)cc2)nnc1-c1cccs1  3%
7. COc1ccccc1-n1cnnc1SCC(=O)c1ccc[nH]1  3%
8. Cc1nc2ccccc2c(=O)n1CC(=O)N1CCOCC1  2%
9. CN1C(=O)C2(NCCc3c2[nH]c2ccccc32)c2ccccc21 (stereo not drawn)  1%
10. CC(CN1CCN(C)CC1)OC(=O)c1ccc(Cl)cc1Cl (stereo not drawn)  0%
11. O=S(=O)(NCc1ccccn1)c1ccc2c(c1)OCCO2  0%
12. O=C(CN1C(=O)COCC1=O)N1CCOCC1  0%
13. CN(C)S(=O)(=O)N1CCN(S(=O)(=O)c2ccc(F)cc2)CC1  0%
14. CCc1c(C)nc2ncnn2c1N1CCC(C(=O)NCc2cccc(OC)c2)CC1  0%
15. CC(=O)NCCn1c(SCC(=O)NCC2CCCO2)nc2ccccc2c1=O (stereo not drawn)  0%
16. CCn1c(SCC(=O)Nc2nc(C)cs2)nnc1-c1ccco1  0%
17. COc1cccc(Oc2ccc(N)cc2)c1  0%
18. CN1CCc2c(sc3c2c(=O)n(-c2ccccc2)c2nnc(SCc4ccc(F)cc4)n32)C1  0%
